Assay results taken from PubChem BioAssay AID1159580 (chemical genetic matrix, 2015).
The campaign covered roughly 5,500 compounds. About 2,000 (36%) were called active. Not shown: some 18% with an inconclusive outcome. Cut-off read from the data, not from the text of the source: active = normalized growth mostly below about 0.91 (no sharp cut-off); inconclusive = no clear call, values can overlap the other calls; inactive = mostly above about 0.92. Some of the results follow.

Test: chemical genetic growth profiling, strain panel (AID 1159580);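 note: tested at 20 µM; growth read once vehicle control cultures reached saturation at 30 °C; 1 = growth at the plate median or of vehicle wells; lower values mean less growth of the strain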
Details: S. cerevisiae deletion strains, growth OD

Measured: normalized growth

COc1ccc(-c2oc3cc(OC)c(OC)c(OC)c3c(=O)c2OC)cc1OC
inactive: locus YAL021C, strain ccr4, stronger effect = lower value 0.98 | locus YAL026C, strain drs2, stronger effect = lower value 0.957 | locus YAL030W, strain snc1, stronger effect = lower value 0.979 | locus YBL061C, strain skt5, stronger effect = lower value 0.998 | locus YBR009C, strain hhf1, stronger effect = lower value 0.966 | locus YBR023C, strain chs3, stronger effect = lower value 0.986 | locus YBR171W, strain sec66, stronger effect = lower value 0.972 | locus YBR231C, strain swc5, stronger effect = lower value 0.968 | locus YBR279W, strain paf1, stronger effect = lower value 0.983 | locus YCL011C, strain gbp2, stronger effect = lower value 0.972 | locus YCL016C, strain dcc1, stronger effect = lower value 1 | locus YCL061C, strain MRC1, stronger effect = lower value 0.993 | locus YCL069W, strain vba3, stronger effect = lower value 0.977 | locus YCR088W, strain abp1, stronger effect = lower value 0.976 | locus YDL005C, strain med2, stronger effect = lower value 0.981 | locus YDL040C, strain nat1, stronger effect = lower value 0.982 | locus YDR001C, strain nth1, stronger effect = lower value 0.978 | locus YDR069C, strain doa4, stronger effect = lower value 0.972 | locus YDR137W, strain rgp1, stronger effect = lower value 0.966 | locus YDR159W, strain sac3, stronger effect = lower value 0.966 | locus YDR195W, strain ref2 0.982 | locus YDR297W, strain sur2, stronger effect = lower value 0.984 | locus YDR334W, strain swr1, stronger effect = lower value 0.97 | locus YDR335W, strain msn5, stronger effect = lower value 0.982 | locus YDR392W, strain spt3, stronger effect = lower value 0.767 | locus YEL003W, strain gim4, stronger effect = lower value 0.973 | locus YEL037C, strain rad23, stronger effect = lower value 0.956 | locus YEL061C, strain CIN8 (second series), stronger effect = lower value 0.971 | locus YER015W, strain faa2, stronger effect = lower value 0.99 | locus YER016W, strain bim1, stronger effect = lower value 0.986 | locus YER111C, strain swi4, stronger effect = lower value 0.976 | locus YER155C, strain BEM2 (second series), stronger effect = lower value 0.932 | locus YFR010W, strain ubp6, stronger effect = lower value 0.96 | locus YGL167C, strain pmr1, stronger effect = lower value 0.983 | locus YGL173C, strain kem1, stronger effect = lower value 0.996 | locus YGL227W, strain vid30, stronger effect = lower value 0.976 | locus YGL240W, strain doc1, stronger effect = lower value 0.973 | locus YGL253W, strain hxk2, stronger effect = lower value 0.92 | locus YHR013C, strain ard1, stronger effect = lower value 0.956 | locus YHR027C, strain rpn1, stronger effect = lower value 1 | locus YHR030C, strain SLT2, stronger effect = lower value 1.03 | locus YHR079C, strain IRE1, stronger effect = lower value 1.01 | locus YHR142W, strain chs7, stronger effect = lower value 0.933 | locus YJL092W, strain hpr5, stronger effect = lower value 0.966 | locus YJL095W, strain BCK1 (second series), stronger effect = lower value 0.987 | locus YJL095W, strain BCK1, stronger effect = lower value 0.972 | locus YJL115W, strain asf1, stronger effect = lower value 0.986 | locus YJL129C, strain trk1, stronger effect = lower value 0.979 | locus YJL154C, strain vps35, stronger effect = lower value 0.974 | locus YJL164C, strain tpk1, stronger effect = lower value 0.974 | locus YJL166W, strain qcr8, stronger effect = lower value 0.978 | locus YJL187C, strain SWE1, stronger effect = lower value 0.981 | locus YJR066W, strain TOR1, stronger effect = lower value 1 | locus YKL160W, strain elf1, stronger effect = lower value 0.998 | locus YKR026C, strain gcn3, stronger effect = lower value 0.976 | locus YKR091W, strain srl3, stronger effect = lower value 0.985 | locus YLL001W, strain dnm1, stronger effect = lower value 1 | locus YLL026W, stronger effect = lower value 0.989 | locus YLL041C, strain sdh2, stronger effect = lower value 0.977 | locus YLR027C, strain aat2, stronger effect = lower value 0.986 | locus YLR113W, strain HOG1, stronger effect = lower value 0.902 | locus YLR221C, strain rsa3, stronger effect = lower value 1.01 | locus YLR258W, strain gsy2, stronger effect = lower value 0.994 | locus YLR262C, strain YPT6 (second series), stronger effect = lower value 0.95 | locus YLR320W, strain mms22, stronger effect = lower value 0.99 | locus YLR342W, strain FKS1, stronger effect = lower value 0.959 | locus YLR357W, strain rsc2, stronger effect = lower value 0.96 | locus YLR370C, strain arc18, stronger effect = lower value 0.986 | locus YLR384C, strain iki3, stronger effect = lower value 0.996 | locus YML120C, strain ndi1, stronger effect = lower value 0.97 | locus YMR058W, strain fet3, stronger effect = lower value 0.971 | locus YMR125W, strain sto1, stronger effect = lower value 0.964 | locus YMR129W, stronger effect = lower value 0.976 | locus YMR205C, strain PFK2, stronger effect = lower value 0.997 | locus YMR231W, strain pep5, stronger effect = lower value 0.992 | locus YNL071W, strain lat1, stronger effect = lower value 0.969 | locus YNL183C, strain NPR1, stronger effect = lower value 0.956 | locus YNL209W, strain ssb2, stronger effect = lower value 0.993 | locus YNL248C, strain rpa49, stronger effect = lower value 0.967 | locus YNL322C, strain KRE1 (second series), stronger effect = lower value 0.989 | locus YNR049C, strain mso1, stronger effect = lower value 0.982 | locus YOR001W, strain rrp6, stronger effect = lower value 0.938 | locus YOR070C, strain gyp1, stronger effect = lower value 0.983 | locus YOR080W, strain dia2, stronger effect = lower value 0.987 | locus YOR083W, strain WHI5, stronger effect = lower value 0.998 | locus YOR106W, strain vam3, stronger effect = lower value 0.991 | locus YOR231W, strain MKK1, stronger effect = lower value 1.02 | locus YOR265W, strain rbl2, stronger effect = lower value 0.987 | locus YOR270C, strain vph1, stronger effect = lower value 0.863 | locus YOR290C, strain snf2, stronger effect = lower value 0.953 | locus YPL051W, strain arl3, stronger effect = lower value 1 | locus YPL078C, strain atp4, stronger effect = lower value 0.977 | locus YPL106C, strain sse1, stronger effect = lower value 0.969 | locus YPL240C, strain hsp82, stronger effect = lower value 0.995 | locus YPL256C, strain CLN2, stronger effect = lower value 1
